Laboratory results taken from the supplement of paper PMC6555819.

Experiments:
Test in all cases: PBM binding z-score (relative to random genomic background probes); higher = stronger binding; sequences stand for … in GC…GCGATTGACAGCGTAGAATGAAGG
[1] = test system: RARb homodimer (NR concentration 270 nM)
Outline: (§1)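 Custom Agilent 4×180K protein-binding microarrays carried double-stranded probes, each with a 34-nt variable region. These regions held direct-repeat seeds, single-nucleotide variants, half-site ablations and random human genomic background sequences. Ligand-free nuclear receptor dimers were incubated on the arrays for 1 h, antibodies against each partner (one per run) detected binding, and scanned fluorescence was regression-normalized. Binding z-scores take the random background probes as reference.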

[2] = test system: RARg:RXRa (NR concentration 270 nM, RXRa partner concentration 90 nM)
Outline: as §1

[3] = test system: RARg homodimer (NR concentration 270 nM)
Outline: as §1

[4] = test system: RXRa DBDmut IVT, anti-RXR (DBD mutation: RXRa K156A/R161A, NR concentration 90 nM)
Outline: as §1

[5] = test system: RXRa homodimer (NR concentration 180 nM)
Outline: as §1

[6] = test system: THRa:RXRa (NR concentration 90 nM, RXRa partner concentration 90 nM)
Outline: as §1

[7] = test system: THRa homodimer (NR concentration 90 nM)
Outline: as §1

[8] = test system: VDR:RXRa (NR concentration 270 nM, RXRa partner concentration 90 nM)
Outline: as §1

[9] = test system: VDR homodimer (NR concentration 270 nM)
Outline: as §1

Sequence	PBM binding z-score [1]	PBM binding z-score [2]	PBM binding z-score [3]	PBM binding z-score [4]	PBM binding z-score [5]	PBM binding z-score [6]	PBM binding z-score [7]	PBM binding z-score [8]	PBM binding z-score [9]
CCTACTGGGCCACGAAAGGTCATCGATTCAGTGA	4.88	5.15	4.75	0.398	5.62	4	1.08	4.24	1.56
CTGGAAAGGTCGTGCTCAGGTGAGTATACCAAAC	2.76	5.06	3.97	1.91	4.95	4.09	0.923	3.1	0.759
AGAATGAGGTTATTAGGATCAGGGAATTGCGGTC	1.24	1.4	0.986	2.16	1.9	2.35	1.11	2.7	1.87
TAGCCTAGGTCATGGGCCAGTATTCCACGCGAAC	2.79	4.27	4.6	0.71	3.8	2.99	1.33	2.09	0.208
ATACCAAGGTGATCGTGAGGTCATTGATACTAAC	4.17	4.94	3.31	1.63	3.99	4.6	4.6	5.31	4.77
TCTGCTAGGTCACTTGGTCAGCTAACGAGCTGCC	3.07	4.03	4.52	1.54	2.41	2.58	0.574	1.3	0.129
GCGACTGGGCCAAAGCAGGTTACCATAAGGTTGG	0.333	-0.0916	-0.132	-0.818	-0.0243	1.82	-0.598	-0.513	-0.503
TGAATGAGGTTATAAGATCAGGGCACGTTGCAAA	1.02	1.74	1.28	0.591	2.05	2.4	0.785	1.21	0.892
AGTATTAGTTGAGACGAGGGCAACCGATAGGTTG	1.37	0.642	0.922	0.464	0.65	2.68	0.356	0.873	1.53
TTACCAAGGAGAAAGGTCGTTGATGCACGCCTTG	1.55	1.43	0.929	0.362	2.29	1.48	-0.13	1.49	1.17
CCGATTGGGGCAAAGGTTACCATACTCAGTACGA	2.03	3.52	1.64	0.678	3.76	1.84	-0.136	1.6	0.0147
CACCCTAGGTCAGGGCCAGTATAGGAGGAACGTT	2.67	3.33	3.69	-0.329	1.99	2.23	0.911	0.555	-0.219
ATATGTAGGGTACATCCGGGTCATTCAGGCTATG	2.84	2.44	1.86	2.66	2.64	3.83	2.45	5.09	5.83
TAGCCTAGGTCATTCAGGGGCCAGTATCGAAAGC	3.55	5.82	4.73	1.96	3.05	3.47	0.885	2.97	1.48
TCAGACAGGTGAAGGTAACTAAGGTACGCAGTCG	0.841	0.733	0.744	1.14	1.05	1.43	0.595	1.01	-0.102
TCTTGTAGAACAGCAGGTTAAGAAAGCTGGCCAA	-0.365	-0.24	-0.558	0.506	0.0431	-0.111	-1.15	0.0158	-0.882
GGAACGAGGGCAACGTTGATAGCATCTGTCGACG	0.961	1.37	1.79	1.56	0.986	0.981	-0.186	0.229	-0.00307
CCTTACGGGTCACTCCAGGTTTTAGCATCGGAGT	2.77	4.49	4.02	1.79	4.23	4.31	0.0902	3.47	1.74
CAGACAGGGTCAGCTAGGCCAGAGTAGGGACGGC	3.06	4.3	4.64	1.59	4.42	3.01	0.505	3.81	0.912
CCAGACAGGTGAAAGGTAACTCTGTCTGGTACGC	0.719	1.24	0.754	0.07	2.07	1.01	-0.229	0.668	0.0648
ATCGAAAGGTCGTTAGGTGAGTATACAGAAAGGC	2.59	3.91	3.44	2.2	3.98	2.51	0.793	3.58	1.84
CAAACTAGGTAACCGGAAGGTCAAAGTCCGCATG	4.17	4.35	3.57	0.531	3.79	3.26	1.44	3.35	2.22
TGAATGATGTTAAAGATCAGGGAACGTGGCGTCG	-0.832	0.221	0.133	-0.892	0.495	-0.238	-0.77	-0.0975	-0.0105
TAGCCTAGGTCATTCAGGGACCAGTATAGAAAGC	2.63	3.94	4.11	1.43	2.72	4.26	0.615	2.57	1.19
TCGAGTAGGTTAGTCGGGGGATTCAGCCAACATA	0.341	0.199	0.0266	0.48	0.178	1.25	0.267	0.946	0.183
ATACCAAGGTGATCGTTAGGTCGTTGATACTAAC	1.02	0.983	0.72	0.203	0.459	2.26	1.49	0.566	0.472

Sequence	PBM binding z-score [1]	PBM binding z-score [2]	PBM binding z-score [3]	PBM binding z-score [4]	PBM binding z-score [5]	PBM binding z-score [6]	PBM binding z-score [7]	PBM binding z-score [8]	PBM binding z-score [9]
CAAACTAGGACAAGGTCAAAGTCGGTTTGTGCCA	3.66	4.2	3.68	2.27	4.36	3.84	2.86	4.36	3.88
TGTCAAAGTTCAAAGTTAACGTAAGTATCCACAC	3.88	5.8	5.72	4.53	5.86	2.62	0.00571	4.57	4.02
CAAACAGGGTCAGCTAGGCCAGAGTAGGGACGGC	3.2	4.72	4.56	1.83	4.56	2.94	0.733	4.09	1.44
TGAATGAGATTAAAGATCAGGGAACGTGGCGTCG	-0.824	-0.0861	0.247	-1.09	0.253	-0.316	-0.698	-0.176	-0.27
CAAACTAGGTCAAGAGCTCAAAGTCCGCTTCCCG	2.98	3.82	4.02	1.34	2.39	2.73	0.891	1.29	0.0239
TAGCCTAGGTCATTCTGGGGCCAGTATAGAAAGC	2.94	4.85	3.81	1.87	2.52	3.62	0.956	2.88	1.11
TCTAGGAGGACACGAAAGGTCAGAGCTCGACATC	4.84	4.88	5.11	1.35	4.21	3.98	1.4	3.42	0.994
ATCGAAAGGTCGTGTGGTGAGTATACAGAAAGGC	2.97	4.21	3.83	2.19	4.59	2.39	0.842	3.66	2.03
GCATATAGGTAATACAGGGTGAAAGTCCGATTGT	0.685	0.386	0.492	0.439	0.917	3.38	0.41	0.521	0.239
TTTCCAAGGTGAAGGTCGTTGATCCCTCTGTAGA	2.06	1.51	1.29	0.389	1.95	2.94	1.8	1.45	1.37
CGAACTAGGTCATTGTCAGGACAGTGAATAGTAA	2.62	4.33	4.35	2.31	2.37	4.27	2.09	2.52	1.82
TCTGCTAGATCAGTTGGTCAGCTAACGAGCTGCC	-0.799	-0.667	-0.644	-0.256	-0.419	-1.77	-1.48	-0.706	-1.49
CCTACTGGGCCAGGGTCATTGATCAGTCAAAGCA	2.52	3.5	2.02	0.154	3.7	2.7	0.841	3.14	2.48
ACTATTAGTTGAGACGAGGGCAACAGATAGGTTG	1.17	0.793	0.969	0.472	0.663	2.42	0.255	0.625	1.15
CGAACTAGGGCAAGGACAGTGAATCTCCGCACGC	0.945	0.544	1.17	0.123	0.145	1.09	0.786	-0.473	0.0219
ATATGTCGGTTAAGGGTCATTCAGGTTGGTTCGC	3.68	4.69	3.43	2.21	4.55	3.42	1.7	5.48	4.47
ATCTCTAGGTAACCAAGTTCAGTGTATGCCGAAC	1.47	0.771	0.637	0.982	0.429	1.48	0.867	3.91	2.85
GGAACGAGGGCAAGTTCATAGCAGAGTTTGATGG	2.84	2.99	3.16	3.64	2.16	2.35	0.375	3.9	5.08
CCGGCTGGGGCAAAGGTTACCATACTCAGTACGA	2.25	3.68	1.69	-0.158	3.6	1.77	-0.377	1.58	-0.169
TTTGCTAGGTCAACGATGGTCAGCTAATCTGCTA	3.69	4.05	5.28	1.02	2.67	3.33	1.02	1.9	0.00226
CCTACTGGGCCAAAGGTTATTGATTCCAATGCTC	1.57	2.07	0.739	0.31	2.12	1.13	-0.123	1.34	0.0494
TCTGCTAGGTCTGTTGGTCAGCTAACGAGCTGCC	-0.195	-0.258	-0.599	0.00538	-0.403	-0.454	-0.978	-0.568	-1.23
AGACCGAGGGCAATGAGTTGATAGCACGGGTGGC	0.894	0.934	1.36	1.31	0.545	0.481	-0.368	4.82	3.16
TCTGGGAGGACACGAAGGTCAGAGCTTTCCAGAG	3.49	3.51	4.11	0.416	2.01	2.9	1.18	2.18	1.35
AATACCGGGTCATCGTAGGCCAGAGTACGCACAG	3.19	4.84	4.28	2.45	5.06	4.59	1.69	4.42	3.06
TCATATAGGTAAAGGTTAAAGTCGAACGATATGA	2	2.68	2.28	1.27	3.91	1.81	-0.146	1.98	0.675
